Many of the other results were omitted from the sample, so hits are more common in it than they were.
TTR transcr act – increases transthyretin transcription; SH-SY5Y TTR promoter Gaussia luciferase, luminescence; 100% = recombinant luciferase protein wells; activation, % at 16.7 µM; actives 1.3% (n = 92,000); AID 1117267;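 active = activation above the mean of all tested compounds plus 3 SD, cut at about 9.5% in these data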;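 also: cells exposed to compounds for one day before reading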
TTR inh HuH7 – decreases TTR transcription in HuH7 cells in activator counter-screen. shares compounds with TTR transcr act. HuH7 TTR promoter-Gaussia luciferase reporter, luminescence. inhibition, % at 16.7 µM. actives 4% (n = 1,100). AID 1117279;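 active = average inhibition above the solvent-only control wells' mean plus 3 SD, cut at about 15% in these data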;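 also: inhibitors lower well luminescence so higher value means more inhibition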
TTR up confirm – human TTR transcription activation, confirmation | shares compounds with TTR transcr act | SHSY5Y TTR promoter Gaussia luciferase, luminescence; 100% = purified Lucia enzyme wells, no cells | activation, % at 16.7 µM | 1,100 tested, under 10 active | AID 1117280;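 active = mean activation above a set limit taken from the earlier primary screen, cut at about 11% in these data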
Of the large screens only hits and unclear results are named; the others gave an inactive call (follow-up assays come after a bar, where shown).

CCCCCn1nnnc1C1(C)Cn2nccc2C(=O)N1Cc1ccco1 (stereo not drawn)	none
Cc1cc(C(F)F)n2nc(C(=O)O)nc2n1	none
NNC(=O)c1nn(-c2ccc(Cl)cc2)cc1O	none
O=C1C(=O)N(Cc2ccc(-c3ccc(Cl)nc3)cc2)c2ccc(OC(F)(F)F)cc21	none
O=C(NC1CCCCN(Cc2ccc(Cl)cc2)C1=O)c1ccc(-c2ccccc2)cc1 (stereo not drawn)	none
Cc1cc(C)c(C)c(OCC(=O)O/N=C(\N)c2ccccn2)c1	TTR transcr act 10.4 | TTR inh HuH7 inactive | TTR up confirm inactive
C[C@@H]1CN([C@@H](C)CO)C(=O)c2cccc(NS(C)(=O)=O)c2O[C@H]1CN(C)Cc1ccc(Oc2ccccc2)cc1	TTR transcr act 18.5 | TTR inh HuH7 inactive | TTR up confirm inactive
CCC(C)(C)n1nnnc1C(c1cc2cc(C)cc(C)c2[nH]c1=O)N1CCCC1 (stereo not drawn)	none
Clc1cc(Cl)cc(CNC2CCC23CCC(c2ccccc2)CC3)c1 (stereo not drawn)	none
O=C(CCn1ccc([N+](=O)[O-])n1)NC1CCCCCC1	none
CC(=O)c1ccc(NC(=O)Nc2sc(NS(=O)(=O)c3ccccc3)nc2C)cc1	TTR transcr act 29.8 | TTR inh HuH7 inactive | TTR up confirm inactive
COc1cccc(OCc2cc(C(=O)N3CCN(c4ccccc4O)CC3)no2)c1	TTR transcr act 11 | TTR inh HuH7 inactive | TTR up confirm inactive
CCOC(=O)[C@]12CCCC=C1N(CCCOC)C(=O)[C@@H]2CC(=O)NCCc1ccccc1OC	none
COc1ccc(/[N+]([O-])=C/c2ccoc2)cc1	none
CCCc1nnc(SCC(=O)NC2CC2)n1C	none
CCc1ccc(N(CC(=O)Nc2ccccc2C(=O)N2CCCC2)S(C)(=O)=O)cc1	none
Nc1nnnn1CC(=O)N/N=C/c1cccs1	TTR transcr act 36 | TTR inh HuH7 inactive | TTR up confirm inactive
COC(=O)c1cn(-c2ccccc2)nc1-c1ccncc1	none
CCc1ccc(NS(=O)(=O)c2c(C(=O)N3CCCCCC3)c(C)n(C)c2C)cc1	none
CC1CCCC(C)N1C(=O)COC(=O)c1ccc[nH]c1=O (stereo not drawn)	none
S=C(Nc1ccccc1Cl)OCCN1CCCC12CCC(c1ccccc1)CC2 (stereo not drawn)	none
Cc1c(Cl)cccc1NC(=S)NC(=O)c1ccccc1	none
OCCNc1c2ccccc2nc2ccccc12	TTR transcr act 16 | TTR inh HuH7 inactive | TTR up confirm 15
O=C(Nc1ccc([N+](=O)[O-])cc1)NN1CCCCCC1	none
Cc1nn(C(C)C)c(C)c1CN1CCCC(C(=O)c2cccc(OC(C)C)c2)C1 (stereo not drawn)	none
Cc1cnc(NC(=O)CSc2nnc(-c3ccccc3)o2)s1	none
O=C(Nc1ccc(F)cc1)OCc1cn(Cc2ccccc2Cl)nn1	none
Cc1cccc(C)c1NC(=O)CN(C)C(=O)c1cc(S(=O)(=O)N(C)C)ccc1N1CCCC1	none
C[C@@H]1CCN(C2CC2)S(=O)(=O)c2ccc(N3CC[C@@H](O)C3)cc2O1	none
O=C(Cc1ccc(F)cc1)N1CCC(CC2CC(c3cccc(Br)c3)=NO2)(C(=O)NCC2CCCCC2)CC1 (stereo not drawn)	none
CN(CCc1ccccc1)C(=O)c1cccc(NC(=O)Cc2cccc(NC(=O)C3CCN(C(=O)C4CCCCC4)CC3)c2)c1	none
Cc1cc2nc(-c3ccc(F)cc3)c(Cc3ccccc3)n2c(C)c1Br	none
Cc1nc(NS(=O)(=O)c2ccccc2)sc1C(=O)N/N=C/c1ccccc1	none
COP(=O)(O)C[C@@H]1CCc2cc(C)cc([C@H](CC(C)C)NC(=O)OCc3ccccc3)c2O1	none
CC(C)(C)N1NC2(CCCCC2)NC1=S	TTR transcr act 11.8 | TTR inh HuH7 inactive | TTR up confirm inactive
O=C(O[C@H]1CC[C@@]23CCCN2C(=O)CCC[C@H]3C1)N1CCCC1	none
O=C(/C=C/C(=O)NCc1cccs1)NCc1cccs1	none
COc1ccc2c(C#CCCO)c(-c3ccc(S(C)(=O)=O)cc3)sc2c1	none
C[C@H]1COc2cc(N3CCSCC3)ccc2S(=O)(=O)N1C	none
Cc1ccc(OCc2cc(C(=O)N3CCCC3)no2)cn1	none
COc1ccc(CCN=C(N)NS(=O)(=O)c2cccs2)cc1	none
COc1ccc(S(=O)(=O)N2CCOCC2)cc1C(=O)Nc1cccc(C(=O)NC2CC2)c1	TTR transcr act 13.2 | TTR inh HuH7 inactive | TTR up confirm inactive
O=C(NC(=S)Nc1ccccc1Cl)c1csnn1	TTR transcr act 13.2 | TTR inh HuH7 inactive | TTR up confirm inactive
Cc1cc(C)c2c(=O)[nH][nH]c2n1	none
CCOC(=O)c1c(C)nc(-c2ccccc2)nc1NC(=O)CC	none
CN(C)c1ccc(NC(=O)Cn2ncn3c(cc4ccccc43)c2=O)cc1	none

Screening results deposited in PubChem BioAssay by The Scripps Research Institute Molecular Screening Center.
